Several values for one entry are separate records, joined by “and”; a condition that tells them apart may be missing. Identical values can stand only once. The whole screen tested about 16,000 compounds, of which about 5,700 (36%) were called active. Roughly 24% stayed inconclusive and do not appear here. The list shows a part of the results. A number with no mark means an inactive call. Calls follow the shape of the dose curve; as a rule, active = well fitted curve in the direction sought with a large enough effect; inconclusive = small, poorly fitted or top-dose-only effect, or effect the other way; inactive = no such curve, though single readings can be large or run the other way.

In PubChem BioAssay AID1851 (National Center for Advancing Translational Sciences (NCATS), 2009) one finds AC50 and activity, negative = inhibition data, which are given here for 87 compounds.
% is scaled to controls: 0 for no effect and ±100 for the full control effect.

Cytochrome P450 1A2 (Homo sapiens), sequence (P05177 whole entry, looked up): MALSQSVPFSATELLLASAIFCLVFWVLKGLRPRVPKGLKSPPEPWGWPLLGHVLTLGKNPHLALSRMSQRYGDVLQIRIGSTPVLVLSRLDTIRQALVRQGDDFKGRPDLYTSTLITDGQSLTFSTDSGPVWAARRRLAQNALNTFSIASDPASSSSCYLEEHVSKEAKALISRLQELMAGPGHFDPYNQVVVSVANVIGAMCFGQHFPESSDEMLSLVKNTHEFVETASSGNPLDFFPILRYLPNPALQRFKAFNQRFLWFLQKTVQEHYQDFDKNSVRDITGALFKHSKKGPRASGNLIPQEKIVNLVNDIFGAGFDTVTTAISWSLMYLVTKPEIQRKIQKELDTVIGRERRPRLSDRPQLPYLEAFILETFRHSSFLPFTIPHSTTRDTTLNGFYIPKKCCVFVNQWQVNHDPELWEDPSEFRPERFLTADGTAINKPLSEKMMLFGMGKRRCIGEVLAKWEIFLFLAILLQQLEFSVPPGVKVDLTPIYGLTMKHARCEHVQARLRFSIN

This assay addresses Cytochrome P450 1A2 (Homo sapiens) (UniProt P05177). Put plainly: Cytochrome panel assay with activity outcomes. As to conditions: recombinant CYP, pro-luciferin dealkylation, luminescence, p450-cyp1a2; series mostly up to 57.1 µM.
Consider `COC(=O)c1[nH]c2ccc(Br)cc2c1NC(=O)Oc1ccccc1`, for which the concentration at half-maximal activity (AC50) was 0.0631 µM (active).

Take `N[C@H](Cc1o[nH]c(=O)c1Cl)C(=O)O`: the AC50 entry was “inactive”.

As for `C/C(=N\OC(=O)NC(C)C)c1sc(-c2ccc(Cl)cc2)nc1C`, the concentration at half-maximal activity (AC50) was 1.12 µM (active).

On to `CCN1CCN(S(=O)(=O)c2ccc(Cl)nc2)CC1`, for which the AC50 result is “inactive”.

Consider `CCCOc1ccc2[nH]cc(C3=CCNCC3)c2n1`, for which the AC50 was 0.126 µM (active).

For `Cc1ccc(N2C(=O)/C(=C/N3CCN(C(=O)c4ccco4)CC3)C(=O)NC2=S)cc1C`, the AC50 entry was “inactive”.

For `O=C(CCCN1CCC(n2c(=O)[nH]c3ccccc32)CC1)c1ccc(F)cc1`, the activity, negative = inhibition was -11% [at 25.6 µM].

For `CN1C(=O)C(=Cc2ccc(N3CCCCCC3)o2)C(=O)N(C)C1=S`, the AC50 was 1.58 µM (active).

Turning to `CCN1C[C@]2(C)CC[C@H](OC)[C@@]34[C@@H]2[C@H](OC(C)=O)[C@]2(OCO[C@@]25C[C@@H](OC)[C@@H]2C[C@@]3(O)[C@H]5[C@@H]2OC)[C@H]14`, the AC50 entry is “inactive”.

With `C[C@@]12CC[C@H]3[C@@H](CCC4=CC(=O)CC[C@]43C)[C@H]1CC[C@H]2C(=O)CO`, the AC50 entry is “inactive”.

Turning to `Cn1c(=O)c2[nH]cnc2n(C)c1=O`, the AC50 entry is “inactive”.

`C[C@@]12CC[C@H]3[C@@H](CC=C4C[C@H](OS(=O)(=O)O)CC[C@]43C)[C@H]1CCC2=O`: the AC50 entry is “inactive”.

On to `COc1cc(C[C@H](C)N)c(OC)cc1I`, for which the AC50 is 6.31 µM (active) and 12.6 µM (active).

On to `C[C@H](Br)CN(C[C@H](C)Br)c1ccc2c(c1)Cc1ccccc1-2`, for which the AC50 is 3.16 µM (active).

Consider `COCCCN1Cc2ccccc2C1=N`, for which the AC50 entry is “inactive”.

Turning to `c1ccc2c(c1)[I+]c1ccccc1-2`, the half-maximal activity concentration (AC50) was 126 nM (active) and 20 nM (active).

As to `OC(c1ccccc1)(c1ccccc1)C1CCNCC1`, the activity, negative = inhibition is -7.42% [at 25.6 µM].

In the case of `COc1cc2c(c(OC)c1OC)-c1ccc(O)c(=O)cc1[C@H](N)CC2`, the AC50 entry is “inactive”.

As for `CC(C)CCC1(CCN)C(=O)NC(=O)NC1=O`, the activity, negative = inhibition is -13.1% [at 11.4 µM].

Turning to `CC[C@@H](CO)NC(=O)[C@H]1C=C2c3cccc4c3c(cn4C)C[C@H]2N(C)C1`, the concentration at half-maximal activity (AC50) was 15.8 µM (active).

Consider `C[C@@H]1O[C@@H](O[C@H]2C[C@@H](O)[C@]3(CO)[C@@H]4[C@@H](O)C[C@]5(C)[C@H]([C@@H]6COC(=O)C6)CC[C@@]5(O)[C@H]4CC[C@@]3(O)C2)[C@H](O)[C@H](O)[C@@H]1O`, for which the AC50 entry was “inactive”.

Consider `CC[C@@H]1[C@@H]2C[C@H]3[C@H]4N(C)c5ccccc5[C@@]45C[C@@H]([C@@H]2[C@@H]5O)N3[C@H]1O`, for which the AC50 entry is “inactive”.

On to `O=C(c1ccncc1)N1CCC2(CC1)CN(Cc1ccccc1)C2`, for which the AC50 entry is “inactive”.

`CCCC[N+]12CCC(CC1)C(C(=O)c1cccs1)C2` (configuration not stated): the AC50 result is “inactive”.

On to `C[C@@]12CCC(=O)C=C1C=C[C@H]1[C@H]3CC[C@](O)(CCC(=O)O)[C@]3(C)CC[C@@H]12`, for which the AC50 entry is “inactive”.

`NCCCP(=O)(O)O`: the AC50 entry is “inactive”.

With `O=S(=O)(O)/C(=C\c1ccccc1)c1ccccc1` (tested in a mixture with another compound), the activity, negative = inhibition was -29% [at 2.29 µM].

Consider `O=[N+]([O-])c1ccc(N2CCNCC2)cc1NC1CC1`, for which the concentration at half-maximal activity (AC50) was 0.708 µM (active).

As to `CCCC(=O)Nc1ccc(N2CCN(CC)CC2)c(Cl)c1`, the AC50 result was “inactive”.

For the compound `C[Se]C[C@@H](N)C(=O)O`, the AC50 result was “inactive”.

On to `O=C(O)CC[N+](=O)[O-]`, for which the AC50 result was “inactive”.

On to `Cc1ccc(NC(=[OH+])c2cc3ccccc3cc2O)c(C)c1.Cc1ccc(NC(=[OH+])c2cc3ccccc3cc2O)c(C)c1.[Ni]`, for which the AC50 is 0.251 µM (active).

As to `CC(C)COc1ccc(C2(C#N)CC[N+](C)(C)CC2)cc1`, the AC50 result was “inactive”.

With `O=[N+]([O-])c1cc([As](=O)(O)O)ccc1O`, the AC50 result is “inactive”.

Consider `Cc1cc2c(C(F)(F)F)cc(=O)oc2c2c1NCCC2`, for which the AC50 was 0.1 µM (active).

As for `C[N+](C)(C)CC#CCN1CCCC1=O`, the AC50 result was “inactive”.

For the compound `CCOP(=O)(OCC)C(NC(C)=O)C(Cl)(Cl)Cl` (configuration not stated), the AC50 entry was “inactive”.

Take `COCCNC(=S)N1C2CCC1CC(NC(=O)NC13CC4CC(CC(C4)C1)C3)C2` (configuration not stated): the AC50 entry is “inactive”.

For the compound `COc1ccc2c3c1O[C@@H]1C(=O)CC[C@@]4(O)[C@@H](C2)N(CC2CC2)CC[C@]314`, the AC50 entry was “inactive”.

As to `CC[C@]1([C@H]2O[C@@H]([C@@H]3O[C@](O)(CO)[C@@H](C)C[C@H]3C)C[C@H]2C)CC[C@@H]([C@]2(C)CC[C@@]3(C[C@@H](O)[C@@H](C)[C@@H]([C@H](C)[C@H](OC)[C@H](C)C(=O)O)O3)O2)O1`, the activity, negative = inhibition is -4.88% [at 25.6 µM].

Take `Fc1ccccc1CCNCc1cccc(Cl)c1Cl`: the half-maximal activity concentration (AC50) is 5.62 µM (active).

`c1ccc(N2CC3(CCNCC3)C2)cc1`: the AC50 entry is “inactive”.

For the compound `CC(C)[C@@H](C)/C=C\[C@@H](C)[C@@H]1CC[C@H]2C3=CC=C4C[C@@H](O)CC[C@]4(C)[C@H]3CC[C@]21C`, the activity, negative = inhibition is -8.17% [at 11.4 µM].

Regarding `O=c1cccc2n1CC1CNC[C@H]2C1`, the activity, negative = inhibition was -5.12% [at 25.6 µM].

`C[N+]1(C)CCO[C@](O)(c2ccc(-c3ccc([C@]4(O)C[N+](C)(C)CCO4)cc3)cc2)C1`: the AC50 result was “inactive”.

As for `O=C(O)[C@@H]1[C@H](C(=O)O)[C@]2(Cl)C(Cl)=C(Cl)[C@@]1(Cl)C2(Cl)Cl`, the activity, negative = inhibition was -14.5% [at 11.4 µM].

`COC(=O)[C@H](N)CCCN=C(N)N[N+](=O)[O-]`: the AC50 result is “inactive”.

Consider `CCN(CC)CC#CCOC(=O)[C@@](O)(c1ccccc1)C1CCCCC1`, for which the concentration at half-maximal activity (AC50) was 1.26 µM (active).

For the compound `O=[N+]([O-])O[C@H]1CO[C@H]2[C@H]1OC[C@@H]2O[N+](=O)[O-]`, the AC50 entry was “inactive”.

On to `CC(C)c1ccc(C(c2c(O)c3ccccc3oc2=O)c2c(O)c3ccccc3oc2=O)cc1`, for which the activity, negative = inhibition was -18.8% [at 2.29 µM].

`CC[C@@]1(O)C(=O)OCc2c1cc1n(c2=O)Cc2cc3ccccc3nc2-1`: the AC50 was 2.51 µM (active).

In the case of `CCCCc1nc2ccccc2c(=O)n1-c1ccccc1[N+](=O)[O-]`, the concentration at half-maximal activity (AC50) was 14.1 µM (active).

Consider `CN1[C@@H]2CC[C@H]1CC(NC(=O)c1nn(C)c3ccccc13)C2` (some centres not stated), for which the AC50 result was “inactive”.

For the compound `COc1cccc(-n2c(O)c(C=NCCN3CCOCC3)c(=O)[nH]c2=O)c1`, the AC50 entry was “inactive”.

For the compound `CCCCc1ccc(C(=O)O)nc1`, the AC50 entry is “inactive”.

`O=C(Cc1ccc(Cl)c(Cl)c1)N1CCCC[C@H]1CN1CCCC1`: the AC50 entry is “inactive”.

Take `COC(=O)[C@H]1C(=O)c2ccccc2O[C@@](C(=O)OC)(c2ccccc2)[C@@H]1c1ccccc1`: the activity, negative = inhibition is 6.39% [at 11.4 µM].

As for `CCN(CC)C(=O)N[C@@H]1C[C@H]2c3cccc4[nH]cc(c34)C[C@@H]2N(C)C1`, the AC50 result is “inactive”.

For `CC(=O)Nc1ccccc1C(=O)OCC(=O)c1ccc2ccccc2c1`, the AC50 is 3.16 µM (active).

As to `Cc1ccccc1-c1cncnc1NCCc1cnc[nH]1`, the concentration at half-maximal activity (AC50) is 5.01 µM (active).

`O=C1OC(=O)[C@@H]2[C@@H]1[C@@H]1CC[C@H]2O1`: the AC50 result was “inactive”.

For `CCCCCC[C@H]1C(=O)O[C@H](C)[C@H](NC(=O)c2cccc(NC=O)c2O)C(=O)O[C@@H](C)[C@H]1OC(=O)CC(C)C`, the activity, negative = inhibition is -17.2% [at 25.6 µM].

For the compound `c1cc(CN2CCCC3(CCNCC3)C2)ccn1`, the AC50 entry was “inactive”.

As for `CN1CC[C@@]2(CCCN(C(=O)Oc3ccccc3)C2)C1`, the AC50 result was “inactive”.

For the compound `N#CCCCC[N+]12CN3CN(CN(C3)C1)C2`, the activity, negative = inhibition was 15% [at 2.29 µM].

Regarding `C[N+]1(C)C2CC(OC(=O)C(CO)c3ccccc3)CC1[C@@H]1O[C@H]21` (some centres not stated), the AC50 entry is “inactive”.

As for `O=C(Nc1ccccc1)N1CCC2(CC1)CCN(C(=O)Oc1ccccc1)CC2`, the AC50 entry is “inactive”.

With `O=C(Nc1cccc2ccccc12)c1nn(C23CC4CC(CC(C4)C2)C3)cc1Br`, the AC50 entry was “inactive”.

Turning to `CC(N)Cc1ccccc1Sc1ccc(O)cc1` (configuration not stated), the AC50 result is “inactive”.

With `CC(C)[C@@]1(NC(=O)[C@@H]2C[C@H]3c4cccc5[nH]cc(c45)C[C@@H]3N(C)C2)O[C@]2(O)[C@H]3CCCN3C(=O)CN2C1=O`, the activity, negative = inhibition is -12.6% [at 25.6 µM].

`COc1cc([C@H]2c3cc4c(cc3[C@@H](O)[C@@H]3COC(=O)[C@H]23)OCO4)cc(OC)c1OC`: the AC50 entry was “inactive”.

Turning to `C=C1C/C(=C\C)C(=O)O[C@@H]2CCN3CC=C(COC(=O)[C@@]1(C)O)[C@H]23`, the AC50 result is “inactive”.

For the compound `COc1cc2ccccc2c2cc([N+](=O)[O-])oc12`, the AC50 is 0.126 µM (active).

As to `CO[C@@H]1CC=C2CCN3CCC4=C(CC(=O)OC4)[C@]23C1`, the AC50 entry was “inactive”.

With `CCCc1nc2ccccc2c(=O)n1-c1ccc(OC)cc1`, the AC50 is 12.6 µM (active).

Consider `CC(C)[N+](C)(CCC(C(N)=O)(c1ccccc1)c1ccccc1)C(C)C`, for which the AC50 result was “inactive”.

For the compound `C[n+]1c(/C=C\c2ccc(O)c3ncccc23)[se]c2ccccc21`, the activity, negative = inhibition was -22.7% [at 2.29 µM].

Regarding `CC[C@]1(OC(=O)CN)C(=O)OCc2c1cc1n(c2=O)Cc2cc3ccccc3nc2-1`, the activity, negative = inhibition was -17.6% [at 2.29 µM].

In the case of `O=C(O)CP(=O)(O)c1ccc(Cl)cc1`, the AC50 result was “inactive”.

Turning to `COc1cc(C=C(C#N)C#N)cc(O)c1O`, the AC50 is 12.6 µM (active).

As to `CCN1C[C@@]2(COC)[C@H]3[C@@H](OC)[C@H]4C1[C@@]3([C@H](OC)C[C@@H]2O)[C@H]1C[C@@]2(O)[C@@H](OC(=O)c3ccccc3)[C@@H]1[C@@]4(OC(C)=O)[C@H](O)[C@@H]2OC`, the activity, negative = inhibition was -4.7% [at 25.6 µM].

`COc1ccc(C[C@@H]2NC[C@H](O)[C@@H]2OC(C)=O)cc1`: the AC50 result is “inactive”.

With `O=C(c1cc2cc3ccc(Cl)cc3nc2o1)N1CCC2(CC1)OCCO2`, the AC50 was 6.31 µM (active).

Turning to `O[Si@](CCCN1CCCCC1)(c1ccc(F)cc1)C1CCCCC1`, the AC50 result is “inactive”.

Take `c1csc(CN2CCCC3(CCNCC3)C2)n1`: the AC50 entry is “inactive”.

Consider `c1ccc(CCN2CCOCC2)nc1`, for which the activity, negative = inhibition was -3% [at 2.29 µM].

`O=[As](O)(O)c1ccc(N=Nc2ccc([As](=O)(O)O)cc2)cc1`: the activity, negative = inhibition is -13.9% [at 11.4 µM].
